Reference: PubChem BioAssay (NCATS)
Several values for one entry are separate records, joined by “and”; a condition that tells them apart may be missing. Equal values may be shown once. A number with no mark means an inactive call. Results filed as inconclusive are left out. Activity calls are given as the source filed them. The call rests on the fitted dose curve; in most records, active means well fitted curve in the direction sought with a large enough effect; inconclusive means small, poorly fitted or top-dose-only effect, or another doubt; inactive means no such curve, though single readings can be large; an effect the other way counts as inactive or inconclusive.

Key:
[1] = target: Cytochrome P450 3A4 (Homo sapiens) (UniProt P08684); test: qHTS Assay for Inhibitors and Substrates of Cytochrome P450 3A4 (AID 884); further: potency means the concentration at half of the fitted maximal effect; nearly all actives have a fitted effect of over 50% in size
Summary of the method: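 Luminescent readout of luciferin produced by CYP3A4 (20 nM) dealkylation of Luciferin-PPXE, 25 uM (its KM). NADPH-driven reaction ran 60 min at RT after 10 min compound preincubation; data scaled to 57 uM ketoconazole as 100% inhibition.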

[2] = target: Cytochrome P450 3A4 (Homo sapiens) (UniProt P08684); test: qHTS Assay for Activators of Cytochrome P450 3A4 (AID 885); further: nearly all actives have a fitted effect of over 65% in size
Summary of the method: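 Luminescent readout of luciferin formed from 25 uM Luciferin-PPXE (KM level) by 20 nM CYP3A4 in 200 mM KPO4, with 60 min NADPH-driven reaction at room temperature after 10 min compound exposure. Ketoconazole (57 uM) defined 100% inhibition.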

Chain of Cytochrome P450 3A4 (Homo sapiens) (P08684 whole entry, looked up): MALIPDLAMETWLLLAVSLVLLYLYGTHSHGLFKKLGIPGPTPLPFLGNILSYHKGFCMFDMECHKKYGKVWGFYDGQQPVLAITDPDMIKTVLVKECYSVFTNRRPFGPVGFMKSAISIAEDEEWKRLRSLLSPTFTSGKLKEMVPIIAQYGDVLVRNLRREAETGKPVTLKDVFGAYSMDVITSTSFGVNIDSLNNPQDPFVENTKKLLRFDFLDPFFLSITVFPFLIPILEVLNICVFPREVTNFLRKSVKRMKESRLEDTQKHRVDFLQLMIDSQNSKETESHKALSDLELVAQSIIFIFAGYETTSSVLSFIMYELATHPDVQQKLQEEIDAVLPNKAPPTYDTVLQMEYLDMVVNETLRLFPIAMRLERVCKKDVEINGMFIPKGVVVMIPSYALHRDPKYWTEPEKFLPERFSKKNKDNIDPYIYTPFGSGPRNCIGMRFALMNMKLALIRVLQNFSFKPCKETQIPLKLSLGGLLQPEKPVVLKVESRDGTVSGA

For `Clc1ccc(C2[C@H]3CN(Cc4cccnc4)[C@H](c4ccccc4)C34CC2(c2cccnc2)C4)cn1` (stereo not given in full), the Potency [1] was 2.51 µM (active) and the Potency [2] was “inactive”.

In the case of `CCN1C(=O)[C@H]2[C@H]3[C@H](O)[C@H](O)C/C(=N/O[C@@H](C)c4cc(-c5c(C)cc(C)cc5C)no4)[C@@H]3CC[C@@H]2C1=O`, the Potency [1] is reported as 3.98 µM (active) and the activity change, positive = activation [2] is reported as -72.9% [at 11.4 µM].

With `C#CCCCO/N=C1/C[C@@H](O)[C@@H](O)[C@@H]2[C@H]3C(=O)N(c4ccc(F)cc4F)C(=O)[C@@H]3CC[C@@H]12` the Potency [1] was 3.16 µM (active) and the activity change, positive = activation [2] was -61.6% [at 11.4 µM].

With `CCC1=C(OC(=O)N(CC)CC)N2C(=O)OC(=NCCc3c[nH]c4ccccc34)[C@]2(Cc2ccccc2)[C@H]2C1=CC[C@H]1C(=O)N(CC)C(=O)[C@H]12` the Potency [1] was 2 µM (active) and the Potency [2] was “inactive”.

For `COC(=O)c1cccc(C23CC4(C2)[C@H](CN(C)[C@@H]4c2ccccc2)C3c2ccccc2)c1` (stereo not given in full), the Potency [1] was 7.94 µM (active) and the Potency [2] was “inactive”.

`CCC1=C2CC[C@H]3C(=O)N(c4ccccc4)C(=O)[C@H]3[C@H]2[C@@]2(Cc3ccccc3)C(=NCc3ccccc3)OC(=O)N2C1=O` was tested, and the Potency [1] was 5.01 µM (active) and the Potency [2] was “inactive”.

`CO[C@@H]1COC(=O)CCC[C@@H](C)[C@H](OC)COC(=O)[C@H](Cc2ccccc2)NC(=O)C/C=C\[C@H]1C` was tested, and the Potency [1] was 3.98 µM (active) and the activity change, positive = activation [2] was -87.8% [at 11.4 µM].

`C/C(CCN1CCCCc2nc(C)c(C)cc21)=N\O[C@@H](C)CN1CCCCc2nc(C)c(C)cc21` was tested, and the Potency [1] was 3.98 µM (active) and the activity change, positive = activation [2] was -81.7% [at 11.4 µM].

In the case of `C=CC[C@@H]1C=C[C@H](O/N=C(\C)CCN2CCc3nc(-c4ccccc4)c(-c4ccccc4)cc3C2)[C@H](CO)O1`, the Potency [1] is reported as 3.98 µM (active) and the activity change, positive = activation [2] is reported as -81.8% [at 11.4 µM].

With `C=CC[C@@H]1C=C[C@H](O/N=C\[C@@H](C)[C@H](OCc2ccccc2)C(C)C)[C@H](CO)O1` the Potency [1] was 3.98 µM (active) and the activity change, positive = activation [2] was -73.8% [at 11.4 µM].

For `CCCOc1ccc(Br)cc1-c1cc(-c2ccc(Cl)cc2)[nH]c1-c1ccncc1`, the Potency [1] was 1.26 µM (active) and the Potency [2] was “inactive”.

In the case of `COC(=O)c1ccc(C23CC4(C2)[C@H](CN(Cc2cccnc2)[C@@H]4c2ccccc2)C3c2ccccc2)cc1` (stereo not given in full), the Potency [1] is reported as 3.98 µM (active) and the Potency [2] is reported as “inactive”.

With `CCC1=C2CC[C@H]3C(=O)N(CC)C(=O)[C@H]3[C@H]2[C@@]2(Cc3ccccc3)C(=NCCOC)OC(=O)N2C1=O` the Potency [1] was 10 µM (active) and the Potency [2] was “inactive”.

For `CCCNC(=O)OC[C@@H]1O[C@H](CCO/N=C(\C)CCN2CCc3nc(CC)c(CC)cc3C2)C=C[C@@H]1Oc1ccc(OC)cc1`, the Potency [1] was 3.98 µM (active) and the activity change, positive = activation [2] was -86.1% [at 11.4 µM].

In the case of `C/C(CCN1CCCc2nc(C)c(C)cc21)=N\O[C@@H](C)c1cn([C@H](CO)Cc2ccccc2)nn1`, the Potency [1] is reported as 2 µM (active) and the activity change, positive = activation [2] is reported as -60.4% [at 11.4 µM] and -67% [at 11.4 µM].

For `Cc1ccc(S(=O)(=O)N[C@H]2COC(=O)CC=C[C@@H](C)[C@H]3C=C[C@H](O)[C@@H](COC(=O)CC=C[C@H]2C)O3)cc1`, the Potency [1] was 3.16 µM (active) and the activity change, positive = activation [2] was -86.3% [at 11.4 µM].

For `COC(=O)[C@@H]1C[C@@H]2CC[C@@H](O)C[C@@H]2N1Cc1ccccc1OS(=O)(=O)c1ccc(C)cc1`, the Potency [1] was 2.51 µM (active) and the Potency [2] was “inactive”.

With `O=C(N/N=C1/C[C@@H](O)[C@@H](O)[C@@H]2[C@@H]3C(=O)N(Cc4ccc5c(c4)OCO5)C(=O)[C@H]3CC[C@H]12)OCc1ccccc1` the Potency [1] was 3.98 µM (active) and the activity change, positive = activation [2] was -89.7% [at 11.4 µM].

For `CCC1=C(OC(=O)N(CC)CC)N2C(=O)OC(=NCC(=O)OC)[C@]2(C)[C@H]2C1=CC[C@H]1C(=O)NC(=O)[C@H]12`, the Potency [1] was 12.6 µM (active) and the Potency [2] was “inactive”.

For `C/C(CCN1CCc2nc(-c3ccccc3)c(-c3ccccc3)cc2C1)=N\O[C@@H](C)CN1CCCCc2nc(C)c(C)cc21`, the Potency [1] was 3.98 µM (active) and the activity change, positive = activation [2] was -84.8% [at 11.4 µM].

With `Cc1ccc(S(=O)(=O)N[C@H]2COC(=O)C/C=C\[C@@H](C)[C@H](NS(=O)(=O)c3ccc(C)cc3)COC(=O)C/C=C\[C@H]2C)cc1` the Potency [1] was 3.16 µM (active) and the activity change, positive = activation [2] was -62.5% [at 11.4 µM].

In the case of `Cc1cc2c(nc1C)CCCCN2C[C@H](C)O/N=C\[C@@H](C)[C@H](OCc1ccccc1)C(C)C`, the Potency [1] is reported as 3.98 µM (active) and the activity change, positive = activation [2] is reported as -76.1% [at 11.4 µM].

With `COc1c(O)c(O)cc2c1oc1c3ccccc3oc(=O)c21` the Potency [1] was 25.1 µM (active) and the Potency [2] was “inactive”.

In the case of `c1ccc(C2[C@H]3CN(Cc4cccnc4)[C@H](c4ccccc4)C34CC2(c2ccccc2)C4)cc1` (stereo not given in full), the Potency [1] is reported as 1.58 µM (active) and the Potency [2] is reported as “inactive”.

With `COC(=O)C/C=C\[C@@H](C)[C@@H](/C=N\O[C@@H](C)c1cn([C@H](CO)Cc2ccccc2)nn1)OC` the Potency [1] was 3.98 µM (active) and the activity change, positive = activation [2] was -56.1% [at 11.4 µM] and -71.3% [at 11.4 µM].
